Laboratory results reported in publication PMC4336329 (PLoS ONE, 2015).
About 14,000 (4.5%) of roughly 310,000 compounds showed an effect of 50% or more. Effects have a minus sign here. Many of the other results were omitted from the sample, so strong results are more common in it than they were.

Biological target: human ether-à-go-go-related gene (hERG) potassium channel (human, UniProt Q12809)
Assay: primary screen, population patch clamp on CHO cells stably expressing hERG; higher = less effect of the substance
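Note: peak tail current of the secondary pulse compared with the same well before compound.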

human ether-à-go-go-related gene (hERG) potassium channel, sequence (Q12809 whole entry, looked up): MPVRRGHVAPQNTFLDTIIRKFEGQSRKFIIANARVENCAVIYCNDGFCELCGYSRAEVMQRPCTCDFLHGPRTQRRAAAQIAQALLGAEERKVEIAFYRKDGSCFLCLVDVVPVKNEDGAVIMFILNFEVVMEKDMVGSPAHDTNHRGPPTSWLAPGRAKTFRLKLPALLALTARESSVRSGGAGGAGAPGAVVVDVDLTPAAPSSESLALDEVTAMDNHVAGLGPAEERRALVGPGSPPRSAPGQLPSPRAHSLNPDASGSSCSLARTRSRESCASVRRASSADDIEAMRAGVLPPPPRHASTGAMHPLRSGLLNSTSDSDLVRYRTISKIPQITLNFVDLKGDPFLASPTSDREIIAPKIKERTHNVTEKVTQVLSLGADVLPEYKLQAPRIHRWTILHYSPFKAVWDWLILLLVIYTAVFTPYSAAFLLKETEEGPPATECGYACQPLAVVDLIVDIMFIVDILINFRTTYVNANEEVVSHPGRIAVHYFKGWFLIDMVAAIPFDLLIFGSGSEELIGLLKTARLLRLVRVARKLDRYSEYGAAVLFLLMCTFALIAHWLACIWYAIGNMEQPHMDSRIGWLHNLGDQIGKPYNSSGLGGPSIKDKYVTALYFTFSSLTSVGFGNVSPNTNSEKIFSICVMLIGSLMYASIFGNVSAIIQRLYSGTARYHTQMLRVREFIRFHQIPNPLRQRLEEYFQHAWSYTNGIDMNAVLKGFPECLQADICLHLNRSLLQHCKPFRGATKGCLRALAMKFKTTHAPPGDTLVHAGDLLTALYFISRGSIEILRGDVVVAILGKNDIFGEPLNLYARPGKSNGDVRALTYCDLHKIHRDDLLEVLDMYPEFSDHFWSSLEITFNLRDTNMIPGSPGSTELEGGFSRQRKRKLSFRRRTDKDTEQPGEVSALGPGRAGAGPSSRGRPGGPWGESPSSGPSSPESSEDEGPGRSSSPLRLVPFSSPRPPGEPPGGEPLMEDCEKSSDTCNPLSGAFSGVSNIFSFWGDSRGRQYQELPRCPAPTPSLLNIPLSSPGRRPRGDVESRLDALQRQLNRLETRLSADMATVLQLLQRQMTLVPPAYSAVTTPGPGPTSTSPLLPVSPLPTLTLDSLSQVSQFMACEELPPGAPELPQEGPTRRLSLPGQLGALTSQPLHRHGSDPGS

Row | Structure (SMILES) | hERG current change (%, negative = inhibition) at 10uM [%]
1 | CCCS(=O)(=O)c1nc(S(=O)(=O)c2ccc(C)cc2)c(NCCCn2ccnc2)s1 | -29.6
2 | Cc1ccccc1NC(=S)N(CCCN1CCCCC1)Cc1ccco1 | -45.4
3 | COc1cccc(-c2nnc(NC(=O)c3ccc4ncsc4c3)o2)c1 | -8.13
4 | CC(=O)N1CCN(Cc2nc3cc(Cl)ccc3c(=O)[nH]2)CC1 | -31.7
5 | CN(C)c1ccc(NS(=O)(=O)c2ccc(-c3csnn3)cc2)cc1 | 13.1
6 | CCC1(c2ccccc2)NC(=O)N(CC(=O)Nc2cc(Cl)ccc2N2CCN(C)CC2)C1=O (centres unmarked) | -60.8
7 | CC(Nc1nc(N2CCN(CCO)CC2)nc2ccccc12)c1ccccc1 (centres unmarked) | -60.9
8 | Cc1c(C)n(CCc2ccccc2)c2ncnc(NCCCO)c12 | -40.1
9 | CCN(CC)C(=O)CC(c1ccc(N(C)C)cc1)c1c(O)cc(OC)cc1OC (centres unmarked) | 18.7
10 | CCOc1cc(S(=O)(=O)NCC2OCCc3ccccc32)c(OCC)cc1-n1cnnn1 (centres unmarked) | -21.5
11 | Cc1nnc(SCc2ccccc2)n1CC1CCCO1 (centres unmarked) | 11.9
12 | COCCC(=O)N1CCC(Oc2ccc(C(=O)N(C)C(C)c3ccon3)cc2)CC1 (centres unmarked) | 13.1
13 | CCOC(=O)C1(CCc2ccccc2)CCN(C2CCSCC2)CC1 | -76.3
14 | [Br-].c1ccc(-c2cn(-c3ccccc3)c3[n+]2CCCS3)cc1 | -3.51
15 | CC1=CC(C)(C)N(C(=O)CSc2nnc(N)s2)c2cc(C)c(C)cc21 | -6
16 | COc1ccccc1OCCCCCCN1CCOCC1.O=C(O)C(=O)O | 0.0271
17 | CCOCCCn1c(SCC(=O)NCc2ccco2)nc2c(sc3ccccc32)c1=O | -27.6
18 | CS(=O)(=O)N(CC(O)Cn1c2ccccc2c2ccccc21)c1cccc2ccccc12 (centres unmarked) | 0.652
19 | Cl.O=C(CN1CCN(C2CCCCC2)CC1)Nc1ccccc1-c1ccccc1 | -70.1
20 | CCOC(=O)C1(CCc2ccccc2)CCN(C(=O)CCc2cnn(C)c2)CC1 | -51.2
21 | O=C1c2ccccc2-c2ncnc3c(N4CCOCC4)cc(N4CCOCC4)c1c23 | -60
22 | O=C(NC(=S)NCCO)c1sc2ccccc2c1Cl | -0.142
23 | COc1ccc(NC(=O)CN(C)CC(=O)Nc2ccc(N3CCOCC3)cc2)c([N+](=O)[O-])c1 | -26.2

Row | Structure (SMILES) | hERG current change (%, negative = inhibition) at 10uM [%]
24 | Cc1cccc(-n2nnnc2SCC(=O)NCC2(N3CCOCC3)CCCCC2)c1C | -57.9
25 | CCc1ccccc1N(CC(=O)N1CCCCC1)S(=O)(=O)c1ccccc1 | 10.6
26 | COCCCNCCOCCOc1ccc(Cl)cc1Br.O=C(O)C(=O)O | -51.9
27 | O=C(CCCN1C(=O)/C(=C/c2ccccc2)SC1=S)N1CCOCC1 | -30.1
28 | CCCCCCCCCCCC(=O)N/N=C/c1ccco1 | -11.2
29 | CC1CCN(C(=O)CNC(=O)CNC(=O)Cc2ccccc2)CC1 | 4.9
30 | O=C(Cc1cn(Cc2cccc(Cl)c2)c2ccccc12)N1CCCC1 | -50
31 | CCN1CCc2nc3ccccc3c(C(=O)Nc3ccc(F)cc3)c2C1 | -74.5
32 | CN1CCN(C(=O)c2ccc3c(c2)N(Cc2cccc(Cl)c2)C(=O)c2ccccc2S3(=O)=O)CC1 | 10.8
33 | CN1CCc2c(sc3nc(NN)n(-c4ccc(Cl)cc4)c(=O)c23)C1 | 14.6
34 | Br.CCCCCCC1CC(CSC(=N)N)OC1=O (centres unmarked) | -52.1
35 | COc1ccc(OC)c(NC(=O)c2ccccc2N(C)S(=O)(=O)c2ccc(C)cc2)c1 | -9.39
36 | O=C(c1cccc(S(=O)(=O)Nc2ccc(F)cc2)c1)N1CCCC1 | -3.1
37 | COc1ccc(Oc2nnc(-c3ccc(C)cc3)c3ccccc23)cc1 | 5.64
38 | Cc1ccc(NC(=O)COc2ccc(S(=O)(=O)N3CCOCC3)cc2)cc1 | 7.98
39 | O=C(NCCNc1ccc([N+](=O)[O-])cc1)c1ccco1 | -23.7
40 | O=c1c(-c2ccccc2)[n+]([O-])c2ccccc2n1O | -9.6
41 | O=C(CC1S/C(=N/N=C/c2cccs2)NC1=O)Nc1ccc(Cl)cc1 (centres unmarked) | -3.86
42 | CCN(CC)CCn1c(C)nc2c(sc3nc4c(cc32)COC(C)(C)C4)c1=O | -22.3
43 | Cc1ccc(CN2CCN(CC(=O)N/N=C/c3ccccc3F)CC2)cc1 | -66.4
44 | CCn1cc(CN2CCCC(C(=O)Nc3cccc(-c4cc5ccccc5[nH]4)c3)C2)cn1 (centres unmarked) | -6.49
45 | CCOc1ccc(CCNC(=O)c2ccc(CS(=O)Cc3ccccc3Cl)o2)cc1 (centres unmarked) | -19
46 | O=C(c1ccco1)N1CCN(c2ccnc3cc(Cl)ccc23)CC1 | -71.5

Row | Structure (SMILES) | hERG current change (%, negative = inhibition) at 10uM [%]
47 | O=C(CN1CCOCC1)NCc1ccccc1 | 17.4
48 | O=C(NCCS(=O)(=O)NCc1ccc(F)cc1)c1ccc2c(c1)OCO2 | -39.8
49 | Fc1ccccc1C1c2[nH]c3ccccc3c2CCN1Cc1ccoc1 (centres unmarked) | -51.7
50 | COc1ccc(OC)c(-n2cnc3cc(C(=O)O)ccc32)c1 | 3.06
51 | COC(=O)c1ccc(CN2CCC(Oc3cccc(C(=O)N4CCCC4)c3)CC2)cc1 | -50.8
52 | CCCCOC(=O)C(C#N)c1nc2ccccc2nc1N1CCOCC1 (centres unmarked) | -12.8
53 | COC(=O)Nc1ccc2c(c1)N(C(=O)CCN1CCOCC1)c1ccccc1S2.Cl | 2.68
54 | CN(C)N1C(N)=C(C#N)C(c2cccc(Cl)c2)C2=C1CCCC2=O (centres unmarked) | -26.2
55 | C=CCc1cccc(/C=N/NC(=O)c2ccccc2OC)c1O | 14.1
56 | c1ccc(Nc2ncnc3sc4c(c23)CCC4)cc1 | 0.132
57 | COc1ccc(NC(=O)CCc2nnc3ccc(N4CCN(c5cccc(OC)c5)CC4)nn23)cc1 | -22.8
58 | COc1ccc(CN(C)CC(=O)Nc2ccc(N3CCOCC3)cc2)cc1OC | -7.84
59 | O=[N+]([O-])c1ccc2[nH]cc(S(=O)(=O)N3CCN(c4cccc(Cl)c4)CC3)c2c1 | 16.3
60 | CC(NS(=O)(=O)c1ccc(Cl)cc1)C(=O)Nc1ccc2c(c1)OCCO2 (centres unmarked) | -19.4
61 | COc1ccc(-c2oc3ccccc3c(=O)c2OC(C)=O)cc1 | -11.3
62 | O=C(NNC(=O)C1COc2ccccc2O1)c1ccccc1 (centres unmarked) | -1.85
63 | Cc1ccc(-n2c(-c3ccccc3)c[n+]3c2CCc2ccccc2-3)c(C)c1.[Br-] | -93
64 | CCC1(C)Cc2nc3[nH]c(=S)n(-c4ccccc4)c(=O)c3cc2CO1 (centres unmarked) | 17.6
65 | Cc1cc(Cl)ccc1OCC(=O)Nn1c(C)ccc1C | 3.73
66 | O=C(CCn1c(=O)c2cccn2c2cccnc21)N1CCN(c2cccc(Cl)c2)CC1 | -58.8
67 | COc1ccc(CCNC(=O)C2CC3Cn4c(nc5cc6ccccc6cc54)C3N2C)cc1 (centres unmarked) | -43.7
68 | Cc1nc2ccccc2c(=O)n1NC(=O)/C=C/c1ccc(Br)cc1 | -1.3
69 | CCOc1ccc(Cl)cc1CNCCc1ccccc1F.Cl | -59.8

Row | Structure (SMILES) | hERG current change (%, negative = inhibition) at 10uM [%]
70 | COc1ccccc1/C=C/CN1CCC(Oc2ccc(C(=O)N3CCCCC3)cc2)CC1 | -44.6
71 | Cc1ccccc1OCCC(=O)OCC(=O)N1CCN(S(=O)(=O)c2ccc(Cl)cc2)CC1 | -13.1
72 | O=C(CSc1nnc(-c2cccnc2)n1Cc1ccccc1)NCc1ccco1 | -1.17
73 | CCc1ccc(OCC(=O)N/N=C/c2cc([N+](=O)[O-])ccc2N2CCOCC2)cc1 | -14.6
74 | O=C(N/N=C/c1ccc(N2CCOCC2)cc1)c1ccc(NS(=O)(=O)c2cccs2)cc1 | 9.69
75 | O=C1CN(C(=S)NC(=O)c2ccccc2[N+](=O)[O-])CCN1 | 16.9
76 | CC1(C)N([O-])C(c2cccs2)=C[N+]1=O | -7.12
77 | CCCCCOC(=O)Cc1c(O)c2ccccc2[nH]c1=O | 12.8
78 | CCOc1ccc(C(=O)NCC(=O)OCC(=O)Nc2ccccc2OC)cc1 | -18.1
79 | CCOC(=O)N1CCN(C(=S)NC(=O)c2cc(Br)ccc2Cl)CC1 | 3.59
80 | CCN(CC)CCCNC(=O)C1CCC(=O)N(c2ccc(OC)cc2)C1c1ccc(F)cc1 (centres unmarked) | 1.14
81 | COc1ccc([N+](=O)[O-])cc1NS(=O)(=O)c1ccccc1 | 8.94
82 | CN(C)C(=O)CSc1nc2ccccc2c(=O)[nH]1 | 22
83 | Cc1cccc(C(=O)NNC(=O)c2ccc(O)cc2)c1 | -2.31
84 | CN(CCn1ccnc1)Cc1cn(-c2ccccc2)nc1-c1ccc2c(c1)OCO2 | -62.9
85 | Cc1ccc(OCCN2CCN(C(=O)CCC(=O)Nc3nnc(CC(C)C)s3)CC2)cc1 | -43.5
86 | COc1ccc(C)cc1NC(=O)c1sc2ncn(CC(=O)N3CCCCC3)c(=O)c2c1C | 9.03
87 | CCN1CCN(C(=O)C2CCN(c3nnc(C)c4c(C)n(-c5ccc(C)cc5)nc34)CC2)CC1 | 3.86
88 | COc1ccc(S(=O)(=O)N(CCCN2CCOCC2)Cc2cccc3ccccc23)cc1 | -48.6
89 | Cc1sc2ncnc(N3CCCCC3)c2c1C | -11.9
90 | CC(=O)Nc1ccc2nc(NC(=O)C(Cl)(Cl)Cl)sc2c1 | 31.1
91 | O=C(NCCN1CCOCC1)c1ccc(CSc2nc3ccncc3n2Cc2ccc(F)cc2)cc1 | -8.35
92 | COc1ccc(CN(C(=O)c2cc(=O)c3ccccc3o2)C2CCS(=O)(=O)C2)cc1 (centres unmarked) | -30.4
